According to the supplement of paper PMC6555819:

What was measured:
Assay in all cases: PBM binding z-score (relative to random genomic background probes); higher = stronger binding; sequences stand for … in GC…GCGATTGACAGCGTAGAATGAAGG
[1] = system: FXR:RXRa (NR concentration 270 nM, RXRa partner concentration 90 nM)
Procedure, shortened: (§1)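 The probes on custom Agilent 4×180K protein-binding microarrays were double-stranded, with 34-nt variable regions bearing direct-repeat seeds, single-nucleotide variants, half-site ablations and random human genomic background sequences. Incubation lasted 1 h with ligand-free nuclear receptor dimers in PBS pH 7.4, 2% milk, 0.02% Triton X-100, 1 mM DTT, 0.2 mg/mL BSA and 0.4 mg/ml salmon testes DNA. Antibodies against each partner (one per run) detected bound dimers, and fluorescence scans were regression-normalized. Binding z-scores take the random background probes as reference.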

[2] = system: LXRa:RXRa (NR concentration 270 nM, RXRa partner concentration 90 nM)
Procedure, shortened: as §1

[3] = system: LXRa homodimer (NR concentration 270 nM)
Procedure, shortened: as §1

[4] = system: LXRb:RXRa (NR concentration 270 nM, RXRa partner concentration 90 nM)
Procedure, shortened: as §1

[5] = system: LXRb homodimer (NR concentration 270 nM)
Procedure, shortened: as §1

[6] = system: PPARa:RXRa (NR concentration 270 nM, RXRa partner concentration 90 nM)
Procedure, shortened: as §1

[7] = system: PPARg:RXRa (NR concentration 180 nM, RXRa partner concentration 90 nM)
Procedure, shortened: as §1

[8] = system: PPARg:RXRa 270nM:90nM, anti-RXR (NR concentration 270 nM, RXRa partner concentration 90 nM)
Procedure, shortened: as §1

[9] = system: PPARg:RXRa 30nM:10nM, anti-RXR (NR concentration 30 nM, RXRa partner concentration 10 nM)
Procedure, shortened: as §1

[10] = system: PPARg:RXRa 90nM:30nM, anti-RXR (NR concentration 90 nM, RXRa partner concentration 30 nM)
Procedure, shortened: as §1

[11] = system: PPARg:RXRa DBDmut IVT, anti-RXR (DBD mutation: RXRa K156A/R161A, NR concentration 270 nM, RXRa partner concentration 90 nM)
Procedure, shortened: as §1

[12] = system: PPARg:RXRa IVT, anti-PPARg (NR concentration 270 nM, RXRa partner concentration 90 nM)
Procedure, shortened: as §1

[13] = system: PPARg DBDmut:RXRa IVT, anti-PPARg (DBD mutation: PPARg1 K132A/R137A, NR concentration 270 nM, RXRa partner concentration 90 nM)
Procedure, shortened: as §1

[14] = system: PPARg DBDmut IVT, anti-PPARg (DBD mutation: PPARg1 K132A/R137A, NR concentration 270 nM)
Procedure, shortened: as §1

[15] = system: PPARg homodimer (NR concentration 180 nM)
Procedure, shortened: as §1

[16] = system: PXR:RXRa (NR concentration 270 nM, RXRa partner concentration 90 nM)
Procedure, shortened: as §1

[17] = system: PXR homodimer (NR concentration 270 nM)
Procedure, shortened: as §1

[18] = system: RARa:RXR (NR concentration 270 nM, RXRa partner concentration 90 nM)
Procedure, shortened: as §1

[19] = system: RARa homodimer (NR concentration 270 nM)
Procedure, shortened: as §1

[20] = system: RARb:RXRa (NR concentration 270 nM, RXRa partner concentration 90 nM)
Procedure, shortened: as §1

Sequence	PBM binding z-score [1]	PBM binding z-score [2]	PBM binding z-score [3]	PBM binding z-score [4]	PBM binding z-score [5]	PBM binding z-score [6]	PBM binding z-score [7]	PBM binding z-score [8]	PBM binding z-score [9]	PBM binding z-score [10]	PBM binding z-score [11]	PBM binding z-score [12]	PBM binding z-score [13]	PBM binding z-score [14]	PBM binding z-score [15]	PBM binding z-score [16]	PBM binding z-score [17]	PBM binding z-score [18]	PBM binding z-score [19]	PBM binding z-score [20]
GATACTGGGTCAGCTAGAGGCCAGAGTATGGAAA	0.906	0.796	-0.487	0.388	-0.812	2.91	3.87	3.8	0.981	2.65	5.49	5.95	0.246	-0.167	1.24	1.15	-0.114	2.03	-0.28	3.26
ATCGCAAGGTCGTGAGGTGAGTATACAGAAAGGC	2.59	1.9	-0.0908	1.6	-0.382	3.36	1.49	1.84	0.321	0.863	-0.158	1.26	0.877	-0.102	0.794	1.78	0.241	2.78	-0.445	2.67
TCTATTAGTTGATTAGGGCAACTGAAACAGCGGA	0.195	0.677	0.0182	0.747	0.522	0.782	0.0466	1.87	3.5	2.6	2.22	1.45	1.14	0.725	-0.0911	0.233	0.247	0.283	0.703	0.768
CCTACTGAGCCAAAAAGGTCATTGATGCCGATAA	3.37	4.28	3.65	4.29	1.17	4.37	1.31	2.81	0.896	1.99	0.522	1.14	-0.507	0.266	3.04	4.49	2.44	4.93	2.61	3.86
CGAACTAGGTCATCTAGGACAGTGAATACATTGA	4.09	2.49	0.484	2.12	-0.144	4.72	7.33	6.44	3.66	5.7	8.06	8.21	3.51	1.83	2.99	1.73	0.602	2.23	0.753	3.92
CAAACTAGGCCACCGGAAGGTCAAAGTCCGCATG	2.96	3.08	3.39	3.15	0.364	4.46	5.26	5.14	1.86	4.33	7.33	6.74	1.26	1.26	3.52	3.81	1.26	4.32	1.24	3.54
CGTCCACGGTCATAGGAGGTCAGTGAAGACAGAT	2.58	4.52	2.1	2.15	-0.643	2.16	0.881	0.977	-0.0793	0.32	0.0707	2.02	-0.535	-1.15	1.73	3.88	0.754	2.6	0.207	3.65
CCGACTGGGGCAGAAAGGTTGCCATACCATCCGG	-0.157	-0.408	-0.611	-0.446	-1.22	0.46	0.735	1.19	-0.155	0.7	1.37	1.17	-1.21	-1.54	-0.128	-0.241	-0.699	-0.0627	-0.964	0.6
TTTCCAAGGTGAGCTGAGGTCGTTGATCCAACTC	2.71	1.69	-0.117	0.979	-0.192	1.94	0.0102	1.07	0.576	0.913	1.18	2.2	0.272	0.546	0.272	4.97	1.26	2.04	-0.538	2.1
AGAACGAGCGCACGCTGAGTTGATAGCAGAGTAG	-0.57	-0.901	-0.709	-1.02	-1.26	-1.16	0.302	-0.706	-0.622	-0.45	-0.589	-0.892	-0.82	-1.39	-1.63	-0.74	-0.523	-0.952	-1.05	-1.05
CAAACTAGGTCACGAAAGATCAAAGTCGAATGAC	4.53	5	0.705	3.03	0.541	5.84	9.56	7.69	6.2	7.72	8.91	9.37	5.61	5.17	2.46	2.88	0.236	3.39	1.08	4.37
CTCGAAAGGTCGTGCTCAGGTTAGTATACCAAAC	5.58	4.22	0.511	3.78	0.719	5.12	2.57	3.75	0.966	2.37	0.848	1.77	0.0664	0.423	2.46	3.94	0.392	4.55	0.346	4.09
TAGCCTAGGTCATTCCGGGGCCAGTATAGAAAGC	4.26	3.29	0.811	2.53	1.33	3.21	1.75	2.04	0.233	1.01	1.04	2.62	-0.235	0.258	0.924	2.65	-0.216	3.02	-0.809	3.74
CGAACTATGTCAGAACAGGACAGTGAAGGATGAT	0.0056	-0.347	-0.162	-0.473	0.636	0.0465	0.811	0.229	0.135	-0.000779	1.99	1.16	0.888	0.9	0.278	-0.225	0.0805	0.0752	0.625	0.461
